# Screens from PubChem BioAssay.
# The list is not random: actives were taken first. Their share in the collection is about 6.1%.
# D1 ag – Allosteric Agonists of the Human D1 Dopamine Receptor: qHTS; HEK293 T-REx D1 cells, calcium flux, agonist mode; activation, % at 2 µM; 1% of 360,000 active; in the data active = activation above about 30%; note: 0% is about no effect
#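 Inducible HEK293 T-REx D1 cells, force-coupled to calcium signalling, were plated at 4000 cells/well with tetracycline and held overnight at 30 C. After no-wash calcium dye loading, compound-evoked calcium rise over 180 s flagged agonists.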
# ERG Ets-DNA blk – qHTS for Small Molecule Inhibitors of the ERG Ets/DNA interaction; fluorescence polarization, His-ERG Ets domain / labelled DNA; AID 624246, 2012; Potency, µM (highest dose often 76.9 µM), for inactives: at the top dose FP activity, negative = inhibition, hits mostly inhibitors; 0.028% of 370,000 active; active = well fitted inhibition curve with a large enough effect in the polarisation, with a control signal flat; inconclusive = small, poorly fitted or top-dose-only effect, or effect the other way, or a change in a side signal; inactive = no such curve, though single readings can be large or run the other way; the % refers to the polarisation;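 note: polarization taken with two DNA probes labelled with fluorescein and Texas red; potency is the fitted concentration of half-maximal effect; % of control where 0% means no effect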
# Target sequence (P11308 whole entry, looked up, the tested form may be a part): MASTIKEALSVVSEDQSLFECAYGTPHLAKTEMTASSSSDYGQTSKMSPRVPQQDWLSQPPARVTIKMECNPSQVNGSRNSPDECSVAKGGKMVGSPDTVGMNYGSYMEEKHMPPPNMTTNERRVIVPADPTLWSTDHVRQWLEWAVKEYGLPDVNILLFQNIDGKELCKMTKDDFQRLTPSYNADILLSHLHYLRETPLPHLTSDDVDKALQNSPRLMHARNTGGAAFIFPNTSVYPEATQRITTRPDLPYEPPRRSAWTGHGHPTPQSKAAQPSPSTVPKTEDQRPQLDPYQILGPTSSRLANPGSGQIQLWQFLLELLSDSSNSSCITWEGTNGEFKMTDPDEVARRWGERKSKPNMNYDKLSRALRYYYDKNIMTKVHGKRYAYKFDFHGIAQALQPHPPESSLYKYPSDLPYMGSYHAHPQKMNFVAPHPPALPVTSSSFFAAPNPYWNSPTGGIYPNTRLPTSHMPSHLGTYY
#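 His-tagged ERG Ets domain (1 uM in the protein solution; 300mM KCl, 50mM Tris-HCl, 1mM EDTA, 1mM DTT, pH 7.5) received compound, then a probe mix of 5 nM fluorescein-DNA and 100nM Texas-615-DNA. Fluorescence polarization was read for both dyes.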
# D1 antagonist – Antagonist of Human D 1 Dopamine Receptor: qHTS. HEK293 TREx D1 cells, calcium flux, dopamine EC80; hits give low values. activity change, negative = inhibition, % at 10 µM. 3.2% of 360,000 active; in the data active = activity change below about -30%; note: % is set by controls: 0 for no effect and ±100 for the full control effect
#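 Compound effects on dopamine-evoked calcium signalling were measured in tetracycline-induced HEK293 Trex D1 cells. Dopamine at EC80 followed a 180 s compound pre-read, and fluorescence was tracked kinetically for 180 s more.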
# D3 antag – qHTS of D3 Dopamine Receptor Antagonist: qHTS; D(3) dopamine receptor (Homo sapiens), P35462; D3R cells, DiscoveRx beta-arrestin luminescence, antagonist mode; hits give low values; max response, negative = inhibition, %; 2.5% of 360,000 active; in the data active = max response below about -50%; inconclusive = no clear call, values can overlap the other calls; note: % is set by controls: 0 for no effect and ±100 for the full control effect
#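 Cells expressing the human receptor were seeded at 1500 cells/well, incubated overnight at 37 degrees C in 5% CO2, then exposed to library compounds with dopamine controls for 90 minutes at 37 degrees C before luminescent detection.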
# D1 PAM – Potentiators of Human D1 Dopamine Receptor: qHTS; D(1A) dopamine receptor (Homo sapiens), P21728; HEK293 TREx D1 cells, calcium flux, dopamine EC20 potentiation; potentiation, % at 10 µM; 0.036% of 360,000 active; AID 504651, 2011; in the data active = potentiation above about 30%; note: 0% is about no effect
# D3 ag – qHTS of D3 Dopamine Receptor Agonist: qHTS; D(3) dopamine receptor (Homo sapiens), P35462; D3R DiscoveRx beta-arrestin cells, luminescence, 90 min; max activation, %; 0.58% of 410,000 active; AID 652048, 2013; in the data active = max activation above about 30%; note: 0% is about no effect
#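 Agonist mode: compounds and dopamine controls were applied to plated cells for 90 min at 37 degrees C after an overnight attachment at 1500 cells/well. Luminescent read-out followed 30 - 60 minutes at room temperature with DiscoveRx detection reagent.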
# Starred values were filed as active, the others as inactive; ? = inconclusive; . = not tested or not shown.
SMILES,D1 ag,ERG Ets-DNA blk,D1 antagonist,D3 antag,D1 PAM,D3 ag
COc1ccc(CNCCC(c2ccc(OC)cc2)c2ccccc2OC)cc1 (stereo unspecified),30*,1%,-4,1,-1,-10
COc1ccc(NC(=S)N2CCCCC2c2cccnc2)cc1 (stereo unspecified),0,-1%,-1,4,-7,-4
O=C(CCNS(=O)(=O)c1cccs1)Nc1nccs1,2,-9%,-32*,12,-6,-7
CCCCC(=O)NC(NC(=O)CCCC)c1ccc(OCC(C)C)c(OC)c1,2,3%,0,-22,-1,0
CCCNC(=O)c1ccc2c(c1)CCN2S(C)(=O)=O,1,-1%,.,-22,-4,1
CC(=O)N1CCc2cc(CNS(=O)(=O)c3ccccc3C(F)(F)F)ccc21,5,-7%,2,.,-3,61*
O=C(CN1CCN(Cc2ccccc2F)C1=O)NCCc1ccc(Cl)cc1,2,-1%,-9,2,.,3
Nc1ccccc1C(=O)/C=C/c1ccc2c(c1)OCO2,0,6%,-35*,0,-4,0
CC1CCN(CCCC(=O)c2ccc(F)cc2)CC1,.,.,.,.,.,-21
Cc1ccc(S(=O)(=O)N(C)C)cc1NC(=O)Nc1ccccc1F,5,10%,-43*,-14,-11,-15
O=C(NCc1nnnn1-c1ccc(F)cc1)C1CC(=O)N(c2ccc(F)cc2)C1 (stereo unspecified),0,2%,-30*,6,0,-14
CCCCCCSc1cccc(-c2nc3cc(C)ccn3c2NC2CCCCC2)c1,5,-4%,5,21,5,20
CCOC(=O)c1cccc(NC(=O)NC(C)c2c(-n3cccc3)sc3c2CCN(C)C3)c1 (stereo unspecified),36*,3%,1,.,-3,-18
Cc1onc(-c2ccccc2)c1C(=O)Nc1ccc(S(=O)(=O)Nc2nccs2)cc1,1,11%,-40*,-9,-4,-5
OC(CNCCc1ccccc1)COc1ccc(OCC(O)CNCCc2ccccc2)cc1 (stereo unspecified),34*,8%,-3,-52*,-1,-20
CCn1cc([N+](=O)[O-])c(C(=O)N2N=C(c3cccc4ccccc34)CC2c2ccccc2O)n1 (stereo unspecified),0,-12%,12,?,12,1
Cc1c(C(=O)Nc2ccccn2)oc2ccccc12,1,7%,1,7,8,-1
CCc1ccc(CN(C(=O)Nc2cccc(Cl)c2)c2ccccn2)cc1,31*,-1%,-19,.,0,-3
CCOC(=O)C1=C(O)/C(=C/c2cc(OC)c(O)c(OC)c2)SC1=Nc1ccc(OC)cc1,17,118%,-64*,-8,-14,3
OC(COc1ccccc1CNCc1cccnc1)CN1CCc2ccccc2C1 (stereo unspecified),11,-5%,-10,-5,-10,-22
COc1ccc(CC(=O)N2CCc3c([nH]c4ccccc34)C2c2ccc(SC)cc2)cc1 (stereo unspecified),1,-6%,-40*,.,-1,2
Cc1ccccc1NC(=O)C1(NC(=O)c2cccc(N3C(=O)CSC3c3ccccc3)c2)CCCCC1 (stereo unspecified),2,2%,14,-8,13,-12
CC(=O)Nc1ccc2nc(NC(=O)CS(=O)(=O)c3ccccc3)sc2c1,2,-6%,12,12,-5,-6
CC(Sc1nc(=O)cc(N)n1CCc1ccccc1)C(=O)Nc1ccc(Cl)cc1 (stereo unspecified),16,2%,-33*,.,-2,1
O=C(NCC1OCCc2ccccc21)c1ccc(NC(=O)c2ccccc2Cl)cc1 (stereo unspecified),12,-10%,-37*,-13,-4,2
SMILES,D1 ag,ERG Ets-DNA blk,D1 antagonist,D3 antag,D1 PAM,D3 ag
C[C@H](NC(=O)c1nc[nH]c1C(=O)NCCCCCNC(=O)OC(C)(C)C)C(=O)OCc1ccccc1,6,-1%,-39*,171,-4,65*
CCOc1ccc(CCNC(=O)COC(=O)c2ccc(S(=O)(=O)N3CCCC3)cc2)cc1OCC,4,14%,-38*,18,-3,4
COc1ccc(C(CNC(=S)NCc2ccccc2)N2CCCC2)cc1 (stereo unspecified),25,-5%,-9,-58*,-2,-35
Cc1ccc(CNC(=O)CSc2nc3n[nH]c(C)c3c(=N)n2-c2cccc(C)c2)cc1,4,-9%,-4,5,-9,-4
CC(C)[C@H]1CN=C2N(CCNC(=O)CCC3CCCCC3)[C@H](Cc3ccc(O)cc3)CN21,6,-8%,-9,-83*,1,-62
CC(OCCN1CCCC1)(c1ccc(F)cc1)c1ccc(F)cc1,16,4%,-24,-76*,-9,-48
CN(CC(=O)NC1CCN(Cc2ccccc2)CC1)S(=O)(=O)c1ccc(Br)s1,13,-4%,-19,-56*,5,-20
CC(=O)N1CCN(C(C(=O)Nc2c(C)cccc2C)c2ccccc2OC(F)(F)F)CC1 (stereo unspecified),.,.,.,9,.,5
CCN(CC)c1ccc2cc(C(=O)Nc3cccnc3N3CCOCC3)c(=O)oc2c1,9,.,-4,.,5,.
CCCC(C(=O)NC(C)(C)C)N(CC1CCCO1)C(=O)c1snc(C(N)=O)c1N (stereo unspecified),3,-3%,6,3,4,-1
O=S(=O)(c1cccc(-c2csc(N/N=C/c3ccco3)n2)c1)N1CCOCC1,0,-5%,-15,26,-10,16
N#C/C(=C\c1ccc(Sc2nc3ccccc3[nH]2)o1)c1ccccc1,14,-5%,-34*,17,-7,3
CCCN(CCC)C(=O)CN1C(=O)CSc2ccc(S(=O)(=O)N3CCC(C)CC3)cc21,3,-3%,-91*,.,-5,11
Oc1ccc(/C=N/Nc2nc(N3CCCCCC3)nc(N3CCCCCC3)n2)c(O)c1,9,0%,-41*,55,-10,37*
COCCCn1c(C2CCCCC2)nc2oc3cc(OC)ccc3c(=O)c2c1=O,3,-10%,2,-8,2,15
O=C(OCCNC(=O)c1ccc2ccccc2n1)c1cccnc1,0,.,6,7,-4,1
